Eya2 phos inh – inhibitors of human Eya2 phosphatase activity. O00167. recombinant Eya2, OMFP fluorescence dephosphorylation (OMFP is methylfluorescein phosphate). Potency, µM (series often up to 76.9 µM), hits mostly inhibitors. actives 0.006% (n = 330,000). AID 488837
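Eya2 protein (added as 0.2 uM solution) was preincubated with compound for 10 min at ambient temperature in 50 mM HEPES pH 7.5, 50 mM NaCl, 5 uM MgCl2, 0.05% BSA, 1 mM DTT. OMFP (added at 50 uM) then reacted 10 min; fluorescence read at 485/525 nm.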
TrxR1 substrate – rat thioredoxin reductase 1 substrate activity; O89049; purified TrxR1 substrate turnover, NADPH consumption readout; Potency, µM (doses to about 114 µM); actives 0.01% (n = 390,000); AID 588456; also: nearly all actives have a fitted effect of over 50% in size
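Rat TrxR1, dispensed at 90 nM, was prereduced with 400 uM NADPH (final) for 5 min at ~22 deg C, then incubated with compound 15 min before 400 uM selenite. A first-read NADPH fluorescence drop versus no-compound background flagged substrates.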
GALK inh – inhibitors of human galactokinase; Potency, µM (top dose mostly 57.5 µM), most hits filed as inhibitors; AID 1868; P51570; Purified GALK, Kinase-Glo residual ATP luminescence; actives 0.007% (n = 270,000)
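Compounds were pin-transferred into ATP buffer (35 uM final), then GALK plus galactose (5 nM, 100 uM final) was added. After 1 h at room temperature, Kinase-Glo Plus was added and luminescence read after 10 min.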
Six1-Eya2 blk – blocks human Six1 binding to Eya2; Q15475+O00167; AlphaScreen GST-Six1/His-Eya2 binding, biochemical; stronger effect = lower value; activity change, % (no concentration beside the values); actives 0.56% (n = 360,000); AID 651725; in the data active = activity change below about -65%; inconclusive = mostly about -30% to -63%
Target sequence (O00167 whole entry, looked up): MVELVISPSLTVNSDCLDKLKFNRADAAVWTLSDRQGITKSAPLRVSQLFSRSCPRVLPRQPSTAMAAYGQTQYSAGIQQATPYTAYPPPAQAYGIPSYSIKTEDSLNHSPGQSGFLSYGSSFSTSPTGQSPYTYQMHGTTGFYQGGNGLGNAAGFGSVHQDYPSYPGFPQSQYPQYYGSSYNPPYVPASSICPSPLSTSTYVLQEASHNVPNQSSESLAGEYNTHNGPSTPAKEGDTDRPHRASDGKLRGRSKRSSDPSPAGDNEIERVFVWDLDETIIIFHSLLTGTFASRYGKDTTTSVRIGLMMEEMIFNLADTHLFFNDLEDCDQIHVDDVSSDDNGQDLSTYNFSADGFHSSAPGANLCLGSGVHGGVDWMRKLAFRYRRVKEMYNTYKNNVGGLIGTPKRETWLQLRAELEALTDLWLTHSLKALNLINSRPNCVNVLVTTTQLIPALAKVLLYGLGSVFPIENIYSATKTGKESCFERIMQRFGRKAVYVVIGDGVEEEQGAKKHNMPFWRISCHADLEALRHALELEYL
Target sequence (Q15475 whole entry, looked up): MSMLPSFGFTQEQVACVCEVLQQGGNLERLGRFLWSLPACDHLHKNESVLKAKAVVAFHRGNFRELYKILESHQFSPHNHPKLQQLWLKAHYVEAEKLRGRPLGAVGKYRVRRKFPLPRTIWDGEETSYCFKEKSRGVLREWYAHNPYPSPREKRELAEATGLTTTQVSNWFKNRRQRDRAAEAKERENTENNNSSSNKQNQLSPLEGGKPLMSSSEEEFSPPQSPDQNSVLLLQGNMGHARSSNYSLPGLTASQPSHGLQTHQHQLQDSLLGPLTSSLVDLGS
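AlphaScreen with GST-Six1 and His-Eya2 (5X mix: 250 nM and 500 nM), glutathione donor and nickel acceptor beads; buffer 50 mM Tris pH 8.0, 300 mM NaCl, 1 mM TCEP; 1 h at 37 C in the dark.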
CtBP-E1A inh – CtBP/E1A binding inhibition; actives 0.49% (n = 340,000); AlphaScreen GST-E1A/His-CtBP binding, 1536-well; stronger effect = lower value; activity change, % (test concentration not listed); in the data active = activity change below about -65%; inconclusive = mostly about -30% to -63%
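In 5 uL wells, 23 nL compound meets equimolar GST-E1A and His-CtBP (5X stock 125 nM each) for 2 h, 37 °C. Beads (5X, 50 ug/mL) then 1 h, 37 °C, dark.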
TrxR1 inh – blocks rat thioredoxin reductase 1; O89049; recombinant rTrxR1, NADPH fluorescence consumption, selenite substrate; Potency, µM (doses to about 114 µM), usual class: inhibitors; actives 1% (n = 390,000); also: nearly all actives have a fitted effect of over 65% in size
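Rat TrxR1 (90 nM in the dispensed reagent) was pre-reduced with 400 uM NADPH for 5 min at room temperature, then incubated with compound for 15 min. After 400 uM selenite was added, NADPH fluorescence (Ex 340/Em 450 nm) was followed for 8 min.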
Hits are given with their value; . = inactive; ? = inconclusive; / = no result shown; [ ] = remark or other dose. Compounds with a hit are over-represented: about 1.5% of the library has one in this group of screens. Unless noted, calls follow the shape of the dose curve; as a rule, active = well fitted curve in the direction sought with a large enough effect; inconclusive = small, poorly fitted or top-dose-only effect, or another doubt; inactive = no such curve, though single readings can be large; an effect the other way counts as inactive or inconclusive.

SMILES | Eya2 phos inh | TrxR1 substrate | GALK inh | Six1-Eya2 blk | CtBP-E1A inh | TrxR1 inh
COc1ccc(/C=N/NC(=O)c2ccncc2)cc1Cn1nc([N+](=O)[O-])c(Br)c1C | . | . | . | -69 | ? | .
CC(C)(C)n1ncc2c(=O)n(Cc3cccc(OC(F)(F)F)c3)cnc21 | / | . | / | / | / | .
Cc1ccc2nc(NCc3ccccc3)c3nnnn3c2c1 | / | . | / | / | / | .
Cc1ccc2nc(-c3ccc(C)o3)c(Nc3ccccc3)n2c1 | / | . | / | / | / | 18µM
COc1ccc(C(=O)n2nnc3ccccc32)cc1Br | . | . | . | . | . | 3.98µM
CCSc1ncc(Cl)c(C(=O)Nc2ccccc2OC)n1 | . | . | . | . | . | .
O=C(/C=C/c1ccc(Br)o1)OCc1ccccc1 | . | . | . | . | . | ?
N#Cc1ccccc1NC(=S)NC(=O)c1cccs1 | . | . | . | . | / | 2.24µM
CCN(CC)c1ccccc1/C=C/[n+]1ccc(CCCCI)c2ccccc21 | / | . | / | / | / | ?
Cc1nn2c(C)c(C(=O)NC(C)(C)C)cnc2c1-c1ccc(F)cc1 | / | . | / | / | / | .
COc1ccc(-c2nc3ccc(NC(=O)COC(C)=O)cc3c(=O)n2Cc2ccccc2)cc1COc1ccc(NC(C)=O)cc1 | / | . | / | / | / | 35µM
CCOC(=O)CSc1cccc2cccnc12 | . | . | . | -89.1 | -91.8 | .
O=C(c1ccc(Nc2nc3ccccc3n3nnnc23)cc1)N1CCN(c2cccc(C(F)(F)F)c2)CC1 | / | . | / | / | / | 71µM
Cc1ccc(NC(=O)c2cc(N3C(=O)C=CC3=O)ccc2N2CCOCC2)cc1Cl | . | . | . | . | . | 3.5µM
Cc1c(N=NC2=C(O)CCCC2=O)c(=O)n(-c2ccccc2)n1C | . | . | . | -79.4 | -91.8 | .
CCOc1ccccc1NC(=O)c1nc(S(=O)(=O)Cc2cccc(C)c2)ncc1Cl | . | . | . | . | . | 7.08µM
Cc1ccc(-c2nc3cnccn3c2Nc2ccccc2)o1 | . | . | . | . | . | 40µM
O=C(O)CCN1C(=O)/C(=C\c2ccc(-c3nc4ccccc4s3)o2)SC1=S | . | . | . | ? | -75.3 | .
Cc1ccc(C2CCN(C(=O)Nc3ccc(Cl)c(Cl)c3)C2)cc1 (stereo not given) | / | . | / | / | / | .
O=C(Oc1oc(-c2ccco2)nc1C=Nc1ccccc1)c1ccco1 | . | . | . | . | . | 2.2µM
O=C(CC(CC(=O)c1ccccc1)C(=O)O)c1ccccc1 | . | . | . | . | . | .
Cc1ccc(-c2nnc(Cc3ccc(Cl)cc3)o2)cc1 | . | . | . | . | . | .
CCCN1CNc2c(c(=O)[nH]c(=S)n2CCc2cc(Cl)cc(Cl)c2)C1 | / | . | / | / | / | .
COc1cc(OC)c(NC(=O)CN(C)S(=O)(=O)c2ccc(-c3ccc(=O)[nH]n3)s2)cc1Cl | . | . | . | -71 | / | .
O=C(CC(Nc1cccc(Cl)c1Cl)C(=O)OCC(=O)c1cccs1)c1ccccc1 (stereo not given) | . | . | . | . | . | ?
SMILES | Eya2 phos inh | TrxR1 substrate | GALK inh | Six1-Eya2 blk | CtBP-E1A inh | TrxR1 inh
CSc1ccc(/C=C2\C=Cc3ccc([N+](=O)[O-])cc32)cc1 | / | . | / | / | / | ?
COc1ccc(CN(Cc2ccco2)c2cnc(S(C)(=O)=O)nc2C(=O)Nc2ccc(C)c(C)c2)cc1 | / | . | / | / | / | .
CC1CCN(S(=O)(=O)c2ccc3c(c2)oc(=O)n3CC(=O)NCc2ccc(F)cc2)CC1 | / | . | / | / | / | .
COc1ccc(N(Cc2ccccc2)C(=O)c2nc(S(C)(=O)=O)ncc2Cl)cc1 | / | . | / | / | / | 1µM
COc1ccccc1/C=C1\SC(=S)N(CCC(=O)Nc2ccc(C(=O)O)c(O)c2)C1=O | . | . | . | . | . | .
O=C(O)CCCCCNS(=O)(=O)c1cccc2c1C(=O)c1ccccc1C2=O | . | . | . | -76 | . | .
CCc1nnc(NC(=O)c2nc(S(=O)(=O)Cc3ccccc3)ncc2Cl)s1 | . | . | . | . | . | 44.7µM
CCOc1ccccc1NC(=O)c1nnn(CC(=O)Nc2ccc(OC)c(OC)c2)c1N | / | . | / | / | / | .
Cc1cccc(-c2[nH]c(C(C)(C)C)nc2-c2ccc3nccnc3c2)n1 | . | . | / | / | / | .
O=C(Nc1ccc2nc(SCC(=O)N3CCOCC3)sc2c1)c1cccc(Cl)c1 | / | . | / | / | / | .
C#CCSc1nc2ccccc2c(=O)n1CC=C | / | . | / | / | / | .
CCCC(O)c1nc2ccccc2n1Cc1ccccc1OC (stereo not given) | / | . | / | / | / | .
COc1ccc(N=C2C(=Nc3ccc(OC)cc3)N(c3ccc(OC)cc3)C(=S)N2c2ccccc2)cc1 | . | . | . | . | . | .
NC(=O)c1cc2ccccc2o/c1=N/NC(=O)c1cccs1 | . | . | . | ? | . | .
COc1cc(C(C2C(=O)CC(C)(C)CC2=O)C2C(=O)CC(C)(C)CC2=O)cc(OC)c1OC | . | . | . | . | . | ?
CCOC(=O)C1=C(C)N=c2s/c(=C/c3ccco3)c(=O)n2C1c1cccc(OC)c1 (stereo not given) | . | . | . | . | . | ?
Oc1c(N=Nc2ccccn2)ccc2ccccc12 | . | . | . | -96.5 | -95.5 | .
O=C(COC(=O)c1ccc([N+](=O)[O-])o1)Nc1ccc(Br)cc1F | . | . | / | . | / | 5µM
CCN1/C(=C2\OC(=S)N(C)C2=O)C=Cc2ccccc21 | . | . | . | . | . | .
CC(C)(C)n1ncc2c(=O)n(Cc3cc(F)ccc3Cl)cnc21 | / | . | / | / | / | .
Nc1c(-c2nc(-c3ccc4c(c3)OCO4)cs2)c2ccccn2c1C(=O)c1ccccc1 | / | . | / | / | / | .
COC(=O)C1=C(c2ccccc2)c2ccccc2S(=O)(=O)N1CC(=O)Nc1ccc(F)c(F)c1 | / | . | / | / | / | .
O=C1CCCC2=C1C(c1cccc(O)c1)C1=C(N2)c2ccccc2C1=O (stereo not given) | . | . | . | . | . | 79.4µM
Cc1nnc(SCC(=O)Nc2nccs2)o1 | . | . | . | ? | -73.2 | .
COc1ccc(NC(=O)C2C3C=CC(C3)C2C(=O)O)cc1 (stereo not given) | ? | . | . | . | . | .
Fc1ccccc1-c1ccc(-c2nc3ccc(Cl)cn3c2Nc2ccc(Cl)cc2)o1 | / | . | / | / | / | 25µM
COC(=O)c1ccc(C(=O)OC)c(NC(=O)/C=C/C(=O)O)c1 | . | . | . | . | . | 45µM
Cc1cccc(-c2nc(CS(=O)CC(=O)NC3CCCCC3)c(C)o2)c1 (stereo not given) | ? | . | . | . | . | .
COc1ccc(C2NC(=O)NC(O)(C(F)(F)F)C2C(=O)c2ccccc2)cc1OC (stereo not given) | . | . | . | . | . | 28µM
